Results as given in PubChem BioAssay (EPA / NIEHS).
“And” between values parts separate entries of the source, which are not always exact repeats. Identical values can stand only once. Records with an inconclusive call do not appear. Some structures have more than one record in an assay (separate samples or runs), and their calls can disagree. The source made the active and inactive calls. How the source made its calls: active means hit-call score of the fitted dose curve at least 0.9, where 1 is the maximum; inconclusive means response in the unintended direction; inactive means score below 0.9.

The compounds below were run on zebrafish Estrogen Receptor (ER2a), gene 317734 (assay: ATG_zfER2a_XSP2: Attagene TRANS-FACTORIAL Multi-Species (XSP2) HepG2 Assay for zebrafish Estrogen Receptor (ER2a) (AID 2283818);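 further: hits raise reporter mRNA so AC50 reflects activation of zebrafish ER2a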).
Description: ATG_XSP2_multi-species_TRANS is a cell-based, multiplexed assay created by modifying the existing Attagene TRANS-FACTORIAL system to include a panel of nuclear receptors from some or all the following species: human (Homo sapiens), mouse (Mus musculus), frog (Xenopus laevis), zebrafish (Danio rerio), chicken (Gallus gallus), and turtle (Chrysemys picta). The ECOTOX-FACTORIAL format uses HepG2, a human liver cell line, with measurements taken at 24 hours after chemical dosing in a 24-well plate. Xsp2 included 3 nM 6-alpha-fluorotestosterone and 1.5 nM norgestrel to stimulate the androgen receptor.ATG_zfER2a_XSP2 is one of 29 assay components measured or calculated from the ATG_XSP2_multi-species_TRANS assay. It is designed to make measurements of mRNA induction, a form of inducible reporter, as detected with fluorescence intensity signals by Reverse transcription polymerase chain reaction (RT-PCR) and Capillary electrophoresis technology.The assay endpoint ATG_zfER2a_XSP2 was analyzed in the positive analysis fitting direction relative to DMSO as the negative control and baseline of activity. Using a type of inducible reporter, measures of mRNA for gain-of-signal activity can be used to understand the reporter gene at the transcription factor-level as they relate to the gene ER. Furthermore, this assay endpoint can be referred to as a primary readout, because this assay has produced multiple assay endpoints where this one serves a reporter gene function. To generalize the intended target to other relatable targets, this assay endpoint is annotated to the nuclear receptor intended target family, where the subfamily is steroidal.
Human liver HepG2 cells are transiently transfected with multiple reporter transcription units (MRTUs) in 6-well plates using FuGene 6 reagent (Roche; 3 ml FuGene/1 mg DNA). The MRTU constructs are regulated by a cis-regulating element (promoter). […] A major difference between the CIS and TRANS system is that in CIS activities of endogenous TFs are measured, whereas the TRANS assay evaluates changes in activities of exogenous, chimeric NR-Gal4 proteins. […] At the end of 24 hour incubation, total RNA was isolated using TriZol reagent (Invitrogen). The isolated RNA is then reverse-transcribed using oligo(dT) primer and Mo-MLV reverse transcriptase (Invitrogen) with DNAse I (Ambion) treatment for 30 min. The one-tenth of the produced cDNA was amplified by PCR using Taq DNA polymerase (Invitrogen) and two reporter sequence-specific primers. The PCR products were fluorescently labeled by primer extension with 6-arboxyfluorescein (6-FAM) 5'-labeled reporter sequence-specific primer (2 min at 95 C, 20 s at 68 C and 10 min at 72 C) and these products were digested with 5U of HpaI (New England Biolabs) for 2h at 37 C. The fragments were purified using Qiaquick PCR columns (Qiagen), analyzed on an ABI 3130xL genetic analyzer (Applied Biosystems) with peak positions identified by using a set of X-rhodamine (ROX)-labeled MapMarker1000 molecular weight standards (BioVentures). The raw capillary electrophoresis data was processed using Attagraph software (Attagene).
With `CCC(C)c1ccc(O)cc1` (stereo not given) the AC50 was 14.5 µM (active) and 3.22 µM (active). In the case of `O=[N+]([O-])c1ccc(Oc2ccc(Cl)cc2Cl)cc1`, the outcome was “inactive”. For `C[C@]12C=CC3=C4CCC(=O)C=C4CC[C@H]3[C@@H]1CC[C@@H]2O`, the outcome was “inactive”. `CC(C)(C)C(O)(CCc1ccc(Cl)cc1)Cn1cncn1` (stereo not given) was tested, and the AC50 was 25.8 µM (active) and the outcome was “inactive”. In the case of `CCCCOC(=O)c1ccccc1C(=O)OCc1ccccc1`, the AC50 was 43.1 µM (active). For `CCCCC(CC)COC(=O)c1ccc(C(=O)OCC(CC)CCCC)c(C(=O)OCC(CC)CCCC)c1` (stereo not given), the outcome was “inactive”. With `Clc1ccc(C(c2ccc(Cl)cc2)C(Cl)(Cl)Cl)cc1` the AC50 was 22 µM (active). In the case of `c1ccc2c(c1)-c1cccc3cccc-2c13`, the outcome was “inactive”. For `Clc1ccc(C(c2ccc(Cl)cc2)C(Cl)Cl)cc1`, the AC50 was 2.85 µM (active).
